Pyk2 oligo antag: antagonists of human Pyk2 oligomerization. Q14289. Q293 cells, Pyk2 FERM NanoBiT luminescence; stronger effect = lower value. z-score (the deposit names both 25 µM and 10 µM). actives 0.83% (n = 99,000). AID 1347419;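 active = Z-score of -3 or lower, scaled per plate to the spread of control and sample wells; inactive = z-score above -3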;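 also: negative z-score means lost luminescence so less FERM oligomerization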
MRP reversal: MRP-mediated drug resistance reversal. AID 602. actives 0.04% (n = 85,000). differential viability (reversal), % at 10 µM. H69AR cells + 2 uM doxorubicin, CellTiter-Glo, 72 h;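 active = viability drop by adding the cancer drug above about 55%, with treated viability meeting a 40% cutoff, limit read from the data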;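 also: viability without doxorubicin minus viability with 2 µM doxorubicin for each compound; larger differential means the compound sensitizes cells more to doxorubicin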
Cav32 inh: inhibitors of human Cav3.2 T-type calcium channel | AID 449739 | actives 4% (n = 100,000) | Cav3.2-expressing cells, Fluo-4 calcium fluorescence FDSS; stronger effect = lower value | O95180 | B-score at 10 µM;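 active = single-dose well whose peak fluorescence ratio is a statistical outlier from its plate by either plate-standardised score or position-corrected B-score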
CD11b adhes enh: enhancers of human CD11b/CD18 binding to fibrinogen; P05107+P11215; K562 CD11b/CD18 adhesion to fibrinogen, ATPlite luminescence; activation, % at 10 µM; actives 0.07% (n = 93,000);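 active = 10 µM primary screen giving 50% or more activity, confirmed by 40% or more on retest at that dose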
Target sequence (P05107 whole entry, looked up, other chains not shown): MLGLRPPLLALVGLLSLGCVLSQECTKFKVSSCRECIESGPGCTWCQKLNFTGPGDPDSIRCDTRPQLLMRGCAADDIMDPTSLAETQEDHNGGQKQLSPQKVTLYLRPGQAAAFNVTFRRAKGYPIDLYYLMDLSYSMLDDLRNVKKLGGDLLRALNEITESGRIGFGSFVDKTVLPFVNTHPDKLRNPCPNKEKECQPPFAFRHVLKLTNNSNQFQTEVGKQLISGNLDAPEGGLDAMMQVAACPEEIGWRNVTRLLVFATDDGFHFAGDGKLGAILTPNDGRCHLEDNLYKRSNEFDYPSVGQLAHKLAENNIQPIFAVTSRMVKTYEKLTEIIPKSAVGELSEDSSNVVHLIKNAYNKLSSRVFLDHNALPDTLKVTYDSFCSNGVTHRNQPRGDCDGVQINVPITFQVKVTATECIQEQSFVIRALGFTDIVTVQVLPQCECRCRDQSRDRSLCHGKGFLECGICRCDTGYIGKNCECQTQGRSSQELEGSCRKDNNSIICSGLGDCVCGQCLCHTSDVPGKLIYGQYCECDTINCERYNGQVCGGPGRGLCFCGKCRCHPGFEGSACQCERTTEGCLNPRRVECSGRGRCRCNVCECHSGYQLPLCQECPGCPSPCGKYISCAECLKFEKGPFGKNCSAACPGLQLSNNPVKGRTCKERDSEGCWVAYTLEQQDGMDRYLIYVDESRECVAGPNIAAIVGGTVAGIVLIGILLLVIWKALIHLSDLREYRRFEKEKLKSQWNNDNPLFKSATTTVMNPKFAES
MRP-1 activ: activates MRP-1; viability increase, % at 10 µM; H69AR cells + doxorubicin, viability rescue, CellTiter-Glo; actives 0.61% (n = 140,000);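 active = viability gain under doxorubicin at or above a set limit, the compound median plus 3 SD, cut at about 4.7% in these data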;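 also: MRP-1 overexpressing cells given doxorubicin 25 µM after compound pretreatment; 18-22 h compound pretreatment then 72 h with doxorubicin before readout; 0% = doxorubicin-only wells and 100% = vehicle-treated cells without doxorubicin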
CD11b adhes inh: CD11b/CD18-fibrinogen binding inhibition; inhibition, % at 10 µM; AID 1497; actives 0.54% (n = 93,000); K562 CD11b/CD18 adhesion to fibrinogen, ATPlite luminescence; Mn2+ added to activate the integrin; P05107+P11215;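 active = primary inhibition of 50% or more at 10 µM, then 40% or more on retest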
* = called active by the depositor; nt = no result shown. Sampled rows, rich in hits. Any-hit rate of the full collection: about 4.1%.

SMILES | Pyk2 oligo antag | MRP reversal | Cav32 inh | CD11b adhes enh | MRP-1 activ | CD11b adhes inh
O=C(CN(Cc1ccccc1)C(=O)c1cc2c(s1)CCC2)NCc1cccs1 | -1.1 | -1 | -4.5* | nt | -4 | nt
O=C(NC1CCCCCCC1)C1CCN(S(=O)(=O)N2CCCC2)CC1 | 1.4 | 10 | 2.2 | 7 | 0 | -23
CN(C)c1oc(COc2ccccc2F)nc1C#N | 1.2 | 13 | 0.72 | 5 | 0 | 6
CCCC(c1nnnn1CC1CCCO1)N1CCN(c2cc(Cl)ccc2C)CC1 (stereo unspecified) | -2 | 2 | nt | -1 | 2 | -15
CCOC(=O)c1c(/N=C/c2cc(C)ccc2O)sc2c1CCN(C)C2 | nt | nt | nt | -3 | -1 | 5
Cc1ccc(/C=N\Nc2cn[nH]c(=O)c2Cl)cc1 | 0.82 | 12 | -5.3* | -5 | 2 | 2
COc1cccc(NC(=O)CSc2nnc(-c3cc(C)n(-c4ccccc4)c3C)o2)c1 | -0.07 | -1 | -3.6* | nt | -4 | nt
COc1ccc(OC)c(NC(=S)NCCSc2ccc(C)cc2)c1 | nt | nt | nt | nt | -4 | nt
O=C(Nc1ccc(N2CCN(C(=O)c3ccccc3)CC2)c(Cl)c1)c1ccco1 | -1 | -10 | -0.0088 | -2 | -2 | -2
O=C(c1cc(N2C(=O)C3C4CCC(C4)C3C2=O)ccc1Cl)N1CCN(c2ccccc2)CC1 (stereo unspecified) | nt | nt | nt | nt | -1 | nt
O=C(CN1c2cccc3cccc(c23)S1(=O)=O)NCc1ccc2c(c1)OCO2 | -0.81 | 1 | 0.055 | -3 | -3 | 4
CCOC(=O)c1cc(-c2ccccc2)sc1NC(=O)CC | nt | nt | nt | 8 | -1 | -6
CCC(=O)/C=C1\Sc2ccc(OC)cc2N1CCO | -0.11 | 6 | 1.1 | nt | -1 | nt
CC(=O)C1=C(C)NC(C)=C(C(C)=O)C1c1ccc(-c2ccccc2Cl)o1 | 3 | 5 | -5.6* | -1 | -2 | -3
O=C(O)c1ccc(CSc2nnc(COc3ccc(Cl)cc3Cl)o2)cc1 | nt | 5 | -9.2* | 1 | 1 | 11
CC1=C(C)CC(C(=O)N2CCN(Cc3ccccc3)CC2)C(C(=O)O)C1 (stereo unspecified) | 0.74 | 9 | 1.4 | 2 | -1 | 6
CC1(C)NC(=O)N(CC(O)CN2CCCC2)C1=O (stereo unspecified) | 0 | 5 | 0.35 | 0 | -1 | -19
O=C(NC1CCCCCC1)c1cccc(N2CCCC2=O)c1 | 3.1 | nt | 0.34 | -3 | -2 | -8
O=C(Nc1ccc(Cl)cc1)[C@@H]1[C@@H]2C(=O)N(c3ccc(Cl)cc3Cl)C(=O)[C@@H]2[C@H]2C=CC=NN21 | nt | 4 | -4.7* | 71 | -1 | -9
CN(C(=O)CSc1nc(-c2ccccc2)cn1N)C(c1ccccc1)c1ccccc1 | -2 | -1 | -6.5* | -1 | 0 | 8
O=C(Nc1nnc(-c2ccc3c(c2)CCCC3)o1)c1ccccc1 | nt | 0 | -5.6* | 1 | 1 | 47
CCN(CC)S(=O)(=O)c1cccc(C(=O)N[C@H](C(=O)NCc2ccc(Cl)cc2)C(C)C)c1 | 0.06 | nt | -9.8* | 2 | 2 | 2
COC(=O)c1[nH]c2cccc(OC)c2c1NC(=O)CCN1CCN(c2ccccc2OC)CC1 | 0.82 | -3 | 1.3 | -1 | -1 | 2
COc1ccc(-c2nnc(SCC(=O)c3cccs3)o2)cc1 | 2.6 | -2 | -5.2* | -4 | 0 | -4
COc1ccc(/C=N/NC(=O)c2ccc(NC(=O)c3ccccc3Br)cc2)cc1 | nt | nt | nt | nt | -1 | nt
SMILES | Pyk2 oligo antag | MRP reversal | Cav32 inh | CD11b adhes enh | MRP-1 activ | CD11b adhes inh
COCCn1nnnc1C(c1ccccc1OC)N1CCN(c2ccccc2)CC1 (stereo unspecified) | -2.6 | 16 | -0.1 | -1 | 0 | -9
N#CC1=C(N)SC(C(=O)c2ccccc2)C1c1cccs1 (stereo unspecified) | 2.4 | -11 | -2.7 | nt | 0 | nt
Clc1ccc(Oc2nc(Oc3ccc(Cl)cc3)nc(N3CCOCC3)n2)cc1 | 0.5 | nt | -3.7 | -3 | 0 | 15
CCn1cc(C2=NCC(C)O2)c2ccccc21 (stereo unspecified) | 1.5 | 2 | -2.9 | 1 | -2 | -27
Cc1cc2oc(=O)cc(CN3CCC(C)CC3)c2cc1Cl | 0.63 | 18 | -9.9* | -5 | 1 | 0
CCN(CC(=O)NC1CCS(=O)(=O)C1)S(=O)(=O)c1ccc(F)cc1 (stereo unspecified) | nt | nt | nt | nt | -2 | nt
O=C(CCc1c[nH]c2ccccc12)NCc1ccc2c(c1)OCO2 | 0.63 | 0 | -1 | 6 | 0 | -18
CC(=O)c1cccc(N/C=C\C(=O)c2ccc(C)cc2)c1 | nt | nt | nt | nt | 0 | nt
CCOC(=O)c1cc(C)n(CCc2ccccc2)c1C | 0.13 | -10 | -3.8* | 8 | 0 | 5
C=CCn1c(SC(C)CC)nc(O)cc1=O (stereo unspecified) | -4.5* | 12 | -0.00095 | 0 | 0 | -36
CC(C)Oc1ccc(C(CC(=O)NCc2ccco2)c2ccccc2)cc1 (stereo unspecified) | -2.5 | -8 | -3.9* | -4 | -3 | 9
CNS(=O)(=O)c1cccc(C(=O)OCc2cc(Cl)cc3c2OCOC3)c1 | -0.45 | 16 | -4.2* | -2 | -2 | 14
O=C1CN(C(=O)c2cc(Br)c(Br)s2)c2ccccc2N1 | -2.9 | -18 | -5.6* | -4 | -2 | 5
CC(C)(C)c1csc(SCC(=O)Nc2ccc(Cl)cn2)n1 | 0.08 | 3 | -3.4 | nt | 1 | nt
Cn1c(Oc2ccccc2NCc2cc(Br)ccc2O)cc(=O)n(C)c1=O | -3.1* | -19 | nt | nt | -1 | nt
CCCCN(C(=O)CSc1nnc(Nc2ccc(C)c(C)c2)s1)c1c(N)n(Cc2ccccc2)c(=O)[nH]c1=O | -1.6 | nt | -5.3* | -8 | -2 | 38
O=c1c2ccccc2c(-c2ccccc2)nn1-c1cc(Cl)ccc1[N+](=O)[O-] | -1.3 | nt | -6.9* | -6 | 0 | 19
Cc1cc(NCCCn2ccnc2)n2nc(C)c(-c3ccccc3)c2n1 | -0.25 | -24 | 2.4 | -3 | -4 | 2
CC(C)CO/C(=N/S(=O)(=O)c1ccccc1)c1ccccc1 | -0.5 | 9 | -4.1* | -2 | -2 | -25
O=C(COc1ccc(Cl)cc1)NCCSCc1cccc(Cl)c1 | 1.9 | nt | -4.3* | nt | 0 | nt
COc1ccc(OCC(=O)O/N=C(\N)Cc2cccs2)cc1 | nt | nt | nt | nt | 0 | nt
Cc1ccc(CNC(=O)C(=O)NCC2OCCN2C(=O)c2ccc(Cl)cc2)cc1 (stereo unspecified) | nt | nt | -4.4* | nt | 5 | nt
C/C(=N\NC(=O)c1ccccc1O)C1C(=O)c2ccccc2C1=O | -2.6 | nt | -7.2* | 7 | -5 | 11
CCc1ccc(-c2nn(-c3cc(Cl)ccc3[N+](=O)[O-])c(=O)c3ccccc23)cc1 | -0.18 | nt | -3.6* | -1 | -1 | 10
O=C(CCCc1c[nH]c2ccccc12)NCc1ccc2c(c1)OCO2 | 1.1 | 13 | -10* | -2 | -4 | 0

Source: PubChem (several laboratories)
